Measured values reported in PubChem BioAssay (NCATS).
Values joined by “and” are separate entries in the source; they are usually repeats but may differ in a detail not shown here. Equal entries are not always repeated. Inconclusive results are not listed. Active and inactive are the calls of the source. Unless noted, calls come from the whole dose curve; as a rule, active = well fitted curve in the direction sought with a large enough effect; inconclusive = small, poorly fitted or top-dose-only effect, or another doubt; inactive = no such curve, though single readings can be large; an effect the other way counts as inactive or inconclusive.

Tests used:
[1] = High-throughput drug toxicity screening in the BPDCN cell line Gen2.2 (AID 1224824; call rule not given here;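 note: cells exposed to compounds for 48 h before reading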); conditions: Gen2.2 BPDCN cells; at 45.8 µM (top of the series) unless noted
How it was run: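 Gen2.2 cells (500/well) in phenol red-free RPMI with 10% FBS were exposed to compounds for 48 h at 37 °C, 5% CO2. Viability was read by CellTiter-Glo luminescence and normalized to DMSO (100%) and 9.2 uM bortezomib (0%).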

[2] = High-throughput drug toxicity screening in the BPDCN cell line Cal-1 (AID 1224825; call rule not given here); conditions: Cal-1 BPDCN cell viability, qHTS; at 45.8 µM (top of the series) unless noted
How it was run: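 Viability of the BPDCN line Cal-1 is measured as ATP-based luminescence (CellTiter-Glo) following 48 h incubation with compounds. Percent activity uses DMSO-treated wells as 100% and 9.2 uM bortezomib as 0%.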

[3] = qHTS assay for measurement of the activity of small molecule inhibitors on Zika virus induced Caspase-3 activity in human iPSC derived neural progenitor cells (hNPCs) (AID 1224857); note: % of control where 0% means no effect; nearly all actives have a fitted effect of over 65% in size
How it was run: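 Values are percent inhibition of virus-induced caspase-3/7 signal, scaled between uninfected cells and ZIKV-infected cells. Infection used 2 FFU/cell for 6 h after 1 h compound exposure.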

[4] = qHTS assay for measurement of the activity of small molecule inhibitors on Zika virus induced Caspase-3 activity in human astrocytoma cells (AID 1224859);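 note: plate controls were ZIKV-infected untreated cells for no effect and uninfected cells for full effect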
How it was run: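 Compound added 1 h pre-infection; ZIKV 2 FFU/cell on SNB-19 cells, 6 h, 37 C/5% CO2. Caspase-Glo 3/7 luminescence; values as % inhibition of ZIKV-induced caspase activity.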

[5] = qHTS Screen of the MIPE 4.0 Collection Against Ewings Sarcoma (RDES) (AID 1259252); note: nearly all actives have a fitted effect of over 35% in size; note: potency is the fitted concentration of half-maximal effect
How it was run: (§1)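 Here, cells in 5% FBS RPMI were exposed for two days (48 h) to compound dilutions added four hours after plating. ATP-based CellTiter-Glo luminescence measured viability, normalized to vehicle and no-cell blanks.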

[6] = qHTS Screen of the MIPE 4.0 Collection Against Ewings Sarcoma (TC71) (AID 1259253); note: nearly all actives have a fitted effect of over 40% in size; note: potency is the fitted concentration of half-maximal effect
How it was run: as §1

[7] = qHTS Screen of the MIPE 4.0 Collection Against Ewings Sarcoma (EW8) (AID 1259255); note: nearly all actives have a fitted effect of over 35% in size; note: potency is the fitted concentration of half-maximal effect;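 for viability: 100% = DMSO-treated cells and 0% = medium-only wells without cells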
How it was run: as §1

[8] = qHTS Screen of the MIPE 4.0 Collection Against Ewings Sarcoma (TC32) (AID 1259256); note: nearly all actives have a fitted effect of over 45% in size; note: potency is the fitted concentration of half-maximal effect
How it was run: as §1

[9] = P-glycoprotein substrates identified in KB-3-1 adenocarcinoma cell line, qHTS therapeutic library screen (AID 1346986); note: nearly all actives have a fitted effect of over 60% in size;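 note: potency is the fitted concentration of half-maximal effect; potency is for cytotoxicity meaning loss of cell viability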
How it was run: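 72 h cell-killing screen, 500 cells/well, CellTiter-Glo luminescence. Paired lines KB-3-1/KB-8-5-11; P-gp dependence checked by tariquidar co-treatment and HEK-293 MDR-19 versus empty-vector cells.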

[10] = P-glycoprotein substrates identified in KB-8-5-11 adenocarcinoma cell line, qHTS therapeutic library screen (AID 1346987); note: nearly all actives have a fitted effect of over 65% in size; note: potency is the fitted concentration of half-maximal effect
How it was run: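 Compounds are pinned in dose-response onto KB-8-5-11 cells (500 cells/well, colchicine-free medium) and left 72 h at 37 degree C. CellTiter-Glo luminescence then yields AC50 values.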

[11] = qHTS Assay for Identifying Gametocytocidal Compounds (AID 743244);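 note: % is set by controls: 0 for no effect and ±100 for the full control effect; actives lower the fluorescent signal which means gametocytes are killed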; conditions: P. falciparum 3D7 stage III-V gametocytes, alamarBlue, 72 h; max response: stronger effect = lower value
How it was run: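 Stage III–V gametocytes of P. falciparum 3D7 were seeded at 20,000 cells/well onto pre-dispensed compounds. After 72 h, 37 °C, 5% CO2, alamarBlue was added for another 24 h.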

[12] = qHTS profiling of the MIPE4 collection as inhibitors of Plasmodium falciparum (3D7) proliferation (AID 743344; call rule not given here;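 note: scaled between DMSO vehicle wells and 0.29 µM artemisinin as full inhibition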); conditions: P. falciparum 3D7 in erythrocytes, SYBR Green DNA fluorescence, 72 h; at 28.5 µM (top of the series) unless noted
How it was run: (§2)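 Parasite DNA was quantified by SYBR Green I fluorescence (ex 485, em 535 nm) after overnight lysis in saponin/Triton buffer at room temperature. Cultures at 0.3% parasitemia and 2.5% hematocrit were first exposed to compound for 72 h at 37 C; signals were normalised to artemisinin (0.29 uM) and vehicle wells.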

[13] = qHTS profiling of the MIPE4 collection as inhibitors of Plasmodium falciparum (DD2) proliferation (AID 743345; call rule not given here); conditions: P. falciparum Dd2 in erythrocytes, SYBR Green DNA, 72 h; at 28.5 µM (top of the series) unless noted
How it was run: as §2

[14] = qHTS profiling of the MIPE4 collection as inhibitors of Plasmodium falciparum (DD2) proliferation (Rep 2) (AID 743346; call rule not given here); conditions: P. falciparum Dd2 in erythrocytes, SYBR Green DNA, 72 h; at 28.5 µM (top of the series) unless noted
How it was run: as §2

[15] = qHTS profiling of the MIPE4 collection as inhibitors of Plasmodium falciparum (HB3) proliferation (AID 743347; call rule not given here;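 note: plate controls were DMSO vehicle wells for no effect and artemisinin wells for full effect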); conditions: P. falciparum HB3 in erythrocytes, SYBR Green DNA, 72 h; at 28.5 µM (top of the series) unless noted
How it was run: as §2

[16] = qHTS assay for cell viability of HEK293 cells (AID 743288); conditions: ATP luminescence (CellTiter-Glo), 18 h, stronger effect = lower value; note: % is set by controls: 0 for no effect and ±100 for the full control effect; nearly all actives have a fitted effect of over 50% in size
How it was run: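 After 18 h compound exposure at 37 C, parental HEK293 cells (2,000/well) are lysed with CellTiter-Glo and luminescence is read following 30 min at room temperature.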

[17] = qHTS assay for cell viability of the p53RE-bla HCT-116 cell line (AID 743292); note: % is set by controls: 0 for no effect and ±100 for the full control effect; nearly all actives have a fitted effect of over 55% in size
How it was run: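 Quantitative high-throughput format: compounds in DMSO were pinned onto p53RE-bla HCT-116 cells (4,000/well) and incubated 16 h at 37 C. Total intracellular ATP, read by CellTiter-Glo luminescence, reflects viable cell number.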

Compound | cell viability, % of control (lower = more cytotoxic) [1] | viability (% of control) [2] | Potency [3] | Potency [4] | Potency [5] | Potency [6] | Potency [7] | Potency [8] | Potency [9] | Potency [10] | max response [11] | parasite growth, % of DMSO control [12] | parasite growth remaining, % of DMSO control (lower = more inhibition) [13] | parasite growth, % of control (lower = inhibition) [14] | growth, % of control [15] | max response [16] | outcome [17]
CC(=O)N[C@H]1[C@@H]([C@H](O)[C@H](O)CO)OC(C(=O)O)=C[C@@H]1N=C(N)N | 114% | 124% | inactive | inactive | inactive | inactive | inactive | inactive | inactive | inactive |  |  |  |  |  |  | 
CCCCCCCCCCCCCCCC(=O)OC[C@@H](NC(=O)C(Cl)Cl)[C@H](O)c1ccc([N+](=O)[O-])cc1 | 132% | 117% | inactive | inactive | inactive | inactive | inactive | inactive | inactive | inactive | 5.04% (inactive) | 101% | 95.4% | 135% | 112% |  | 
OC[C@@H](O)[C@@H](O)[C@H](O)[C@@H](O)CO | 201% | 126% | inactive | inactive | inactive | inactive | inactive | inactive | inactive | inactive |  | 100% | 91.5% | 92% | 70.6% | -5.81% (inactive) | 
O=C1c2c(O)cccc2[C@@H]([C@@H]2O[C@H](CO)[C@@H](O)[C@H](O)[C@H]2O)c2cc(CO)cc(O)c21 | 185% | 123% | inactive | inactive | inactive | inactive | inactive | inactive | inactive | inactive |  | 96.2% | 95.6% | 80.5% | 99.2% |  | 
CC(=O)C1=C(O)C=C2Oc3c(C(C)=O)c(O)c(C)c(O)c3C2(C)C1=O (configuration not stated) | 141% | 103% | inactive | inactive | inactive | inactive | inactive | inactive | inactive | inactive |  | 82.6% | 97.8% | 81% | 99% |  | 
O=C(O)c1ccc(Nc2ncc3c(n2)-c2ccc(Cl)cc2C(c2c(F)cccc2F)=NC3)cc1 | 41.7% | 18.2% | inactive | inactive | 1050 nM (active) | 833 nM (active) | 296 nM (active) | 590 nM (active) | 820 nM (active) |  |  | 56.9% | 82.8% | 44% | 52.9% |  | 
C=Cc1c(C)c2cc3nc(cc4[nH]c(cc5nc(cc1[nH]2)C(C)=C5CCC(=O)O)c(CCC(=O)OC)c4C)[C@@]1(C)C3=CC=C(C(=O)OC)[C@H]1C(=O)OC | 5.48% | 3.29% | inactive | inactive | 41.8 nM (active) | 83.3 nM (active) | 118 nM (active) | 74.3 nM (active) | inactive | inactive |  | 3.3% |  |  | 4.7% |  | 
CC(N[C@H]1CCCC[C@H]1NC(=O)c1ccc(Cl)cc1)c1cccc2ccccc12 (some centres not stated) | 114% | 20.6% | inactive | inactive | inactive | inactive | inactive | inactive |  |  |  |  |  |  |  |  | 
CON=C(C(=O)N[C@@H]1C(=O)N2C(C(=O)O)=C(Cn3ccc(=N)n3CCO)CS[C@H]12)c1csc(N)n1 | 137% | 95.7% | inactive | inactive | inactive | inactive | inactive | inactive | inactive | inactive |  |  |  |  |  |  | 
COc1cc(OC)c(C=CS(=O)(=O)Cc2ccc(OC)c(NCC(=O)O)c2)c(OC)c1 | 5.33% | 8.09% | inactive | inactive | 93.5 nM (active) | 187 nM (active) | 235 nM (active) | 52.6 nM (active) |  | 264 nM (active) |  | 88.3% | 82.7% | 77.6% | 68.2% |  | 
C[C@]12CC[C@@H]3c4ccc(O)cc4CC[C@H]3[C@H]1CC[C@H]2O | 50.6% | 12.5% | inactive | inactive | 8330 nM (active) | 16600 nM (active) | 18700 nM (active) | 16600 nM (active) |  | 7430 nM (active) |  | 65.8% | 93.3% | 74% | 86.3% | -7.02% (inactive) | inactive
N#Cc1c(NC(=O)c2cccc3ccccc23)sc2c1CCCC2 | 83.4% | 9.83% | inactive | inactive | 296 nM (active) | 526 nM (active) | 469 nM (active) | 235 nM (active) | 366 nM (active) | 418 nM (active) and 291 nM (active) |  | 69.2% | 81.7% | 90% | 69.7% |  | 
C[N+]1(C)[C@@H]2C[C@@H](OC(=O)C(O)(c3cccs3)c3cccs3)C[C@H]1[C@@H]1O[C@@H]12 | 87.6% | 97.5% | inactive | inactive | inactive | inactive | inactive | inactive | inactive | inactive |  |  |  |  |  |  | 
CNC(=O)Nc1ccc(-c2nc(N3CC4CCC(C3)O4)c3cnn(C4CCC5(CC4)OCCO5)c3n2)cc1 | 17.6% | 8.62% | inactive | inactive | 46.9 nM (active) | 13.2 nM (active) | 13.2 nM (active) | 7.4 nM (active) | 41.1 nM (active) | 14.8 nM (active) and 184 nM (active) |  | 5.91% | 7.38% | 8.34% | 3.02% |  | 
